The target in assay [1] is Cytochrome P450 1A2 (Homo sapiens) (UniProt P05177). As to the kind of experiment: p450-cyp1a2 (AID 410; calls by dose curve; also: potency is read from the fitted curve at half-maximal effect). As to conditions: recombinant CYP1A2, luciferin-ME demethylation, luminescence; series mostly up to 25.6 µM. In a few lines: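 20nM CYP1A2 with 100uM Luciferin-ME (at Km) in 100mM KPO4; compound preincubated 10 min, NADPH regeneration added, 60 min at room temperature. Luciferin quantified by luminescence after detection reagent; normalized to 57 uM furafylline.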

Assay [2] can be described thus: AP1 Signaling Pathway (AID 357). As to conditions: ME-180 (cervical carcinoma) AP-1-bla reporter, EGF-induced, beta-lactamase ratio, 5 h; series mostly up to 17.2 µM. In a few lines: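 Read-out was the 460nm/530nm emission ratio (excitation 405nm) after CCF4 loading for 2.5 hours at room temperature. Cells carried an AP-1-driven beta-lactamase reporter, were stimulated with EC50 EGF plus compound for 5 hours, and AC50 values came from titrations.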

Assay [3] in a line: NFAT Signaling Pathway (AID 444).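 Also: carbachol stimulus at about its EC50 of 1 µM final.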 As to conditions: Jurkat NFAT-bla M1, carbachol, beta-lactamase ratio, 5 h; series mostly up to 17.2 µM. In a few lines:
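Read-out: CCF4 FRET ratio (460 nm/530 nm) after 1 h RT dye loading, used for %activity and AC50 from titration series. Cells: Jurkat NFAT-β-lactamase/M1 line, treated with compound plus 1 uM carbachol for 5 h, 37 °C.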

Inconclusive results are not listed. Entries that show only a call come without a potency. The source made the active and inactive calls. Unless noted, calls follow the shape of the dose curve; as a rule, active = well fitted curve in either direction with a large enough effect (not every such curve was filed as active); inconclusive = small, poorly fitted or top-dose-only effect, or another doubt; inactive = flat fitted curve, though single readings scatter.

Cytochrome P450 1A2 (Homo sapiens), sequence (P05177 whole entry, looked up): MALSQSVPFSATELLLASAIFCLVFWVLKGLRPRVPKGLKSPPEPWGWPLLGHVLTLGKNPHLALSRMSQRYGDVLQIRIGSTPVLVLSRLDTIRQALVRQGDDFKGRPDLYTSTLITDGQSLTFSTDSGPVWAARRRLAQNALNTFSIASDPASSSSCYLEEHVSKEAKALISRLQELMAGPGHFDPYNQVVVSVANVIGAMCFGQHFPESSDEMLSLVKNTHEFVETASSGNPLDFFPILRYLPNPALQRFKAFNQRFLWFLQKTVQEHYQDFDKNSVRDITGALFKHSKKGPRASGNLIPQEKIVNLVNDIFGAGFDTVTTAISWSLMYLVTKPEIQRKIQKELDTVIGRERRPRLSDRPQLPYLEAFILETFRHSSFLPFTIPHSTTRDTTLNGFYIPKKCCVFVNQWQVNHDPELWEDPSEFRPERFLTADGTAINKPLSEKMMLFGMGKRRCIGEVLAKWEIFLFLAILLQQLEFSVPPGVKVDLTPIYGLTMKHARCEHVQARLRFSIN

As to `CCC(=C(CC)c1ccc(O)cc1)c1ccc(O)cc1`, the Potency in assay [1] is 15.8 µM (active).

On to `NS(=O)(=O)c1cc(Cl)c(Cl)c(S(N)(=O)=O)c1`, for which the result in assay [2] and in assay [3] was inactive. For the same compound, in assay [1], the Potency entry was “inactive”.

In the case of `CC(NCCc1ccc(O)cc1)C(O)c1ccc(O)cc1` (stereo unspecified), the result in assay [2] was inactive.

With `Cc1cc(NC(=O)Nc2ccc(N(C)C)cc2)c2cc(F)cc(F)c2n1`, the Potency in assay [1] was 0.126 µM (active).

Consider `Cc1cc2nc3c(=O)[nH]c(=O)nc-3n(CC(O)C(O)C(O)CO)c2cc1C` (stereo unspecified), for which the result in assay [2] and in assay [3] was inactive.

In the case of `C=C1c2cccc(O)c2C(O)=C2C(=O)[C@@]3(O)C(O)=C(C(N)=O)C(=O)[C@@H](N(C)C)[C@@H]3[C@@H](O)[C@H]12`, the result in assay [2] and in assay [3] was inactive. Also, the Potency result in assay [1] was “inactive”.

For the origin of these results see PubChem BioAssay (NCATS).
